Source: the supplement of paper PMC3334620
The full ranking holds about 33,000 sequences; the median of “E-score (-0.5 to 0.5)” is about -0.043, and the highest 2% start at about 0.37. The sample holds the highest values, similar sequences and a random draw of the others, so the mix is not that of the screen.

Target: T1, Upc2 (UniProt Q12151)
T1 sequence: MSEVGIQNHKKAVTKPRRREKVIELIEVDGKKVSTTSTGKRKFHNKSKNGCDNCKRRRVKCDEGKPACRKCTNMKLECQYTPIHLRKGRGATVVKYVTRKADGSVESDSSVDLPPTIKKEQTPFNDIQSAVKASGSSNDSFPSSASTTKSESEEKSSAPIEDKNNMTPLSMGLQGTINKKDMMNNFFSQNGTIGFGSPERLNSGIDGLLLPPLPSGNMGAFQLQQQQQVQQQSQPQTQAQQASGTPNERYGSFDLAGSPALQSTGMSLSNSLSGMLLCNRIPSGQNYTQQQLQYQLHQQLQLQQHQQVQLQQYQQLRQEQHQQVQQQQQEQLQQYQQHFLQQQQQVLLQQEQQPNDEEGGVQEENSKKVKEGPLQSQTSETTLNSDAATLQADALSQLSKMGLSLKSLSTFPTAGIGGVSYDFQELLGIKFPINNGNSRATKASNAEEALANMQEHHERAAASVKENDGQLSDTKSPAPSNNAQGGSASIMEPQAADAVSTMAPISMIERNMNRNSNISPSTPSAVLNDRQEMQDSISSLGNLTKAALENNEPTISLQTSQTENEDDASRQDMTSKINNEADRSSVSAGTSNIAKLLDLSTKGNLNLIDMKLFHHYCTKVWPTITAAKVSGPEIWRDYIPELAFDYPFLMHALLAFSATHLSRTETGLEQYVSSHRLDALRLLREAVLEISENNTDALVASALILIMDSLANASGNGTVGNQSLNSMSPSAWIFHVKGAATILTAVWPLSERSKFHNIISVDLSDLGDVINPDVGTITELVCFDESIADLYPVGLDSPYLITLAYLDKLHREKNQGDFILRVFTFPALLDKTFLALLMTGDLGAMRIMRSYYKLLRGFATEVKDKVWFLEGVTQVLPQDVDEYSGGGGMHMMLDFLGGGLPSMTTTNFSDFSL
Test: PBM E-score (8-mer binding enrichment) (E-score (-0.5 to 0.5)); higher = stronger / more preferred TF binding
Details: protein concentration: 200 nM; construct: GST-full length
Procedure, shortened: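 For each ungapped eight-base word taken together with its reverse complement, the Universal PBM Analysis Suite assigned an E-score. Binding data came from GST-tagged yeast transcription factors, applied at about 100-200 nM, on universal all-10-mer Agilent arrays made double-stranded by primer extension. Fluorescent anti-GST marked bound protein, and scans were normalised with masliner.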

Compared with GAGTCAAA, ATTCTAAC is higher in “PBM E-score” value: -0.229 for the first, -0.125 for the second.

Going from AGCAAGAG to CTGAGCTA, the “PBM E-score” value rises from -0.203 to -0.0866.

Going from ACCGCTTC to AGTGAACT, the “PBM E-score” value rises from -0.203 to -0.117.

First: ACTGTTCG
Second: GCGTACTA
The “PBM E-score” value of the first is higher: 0.16 for the first, 0.0874 for the second.

Going from CCGTACGG to ACGTACGG, the “PBM E-score” value falls from 0.374 to 0.354.

Compared with GCGTACGC, CCGTACTA is higher in “PBM E-score” value: 0.281 for the first, 0.282 for the second.

First: ACGTACGT
Second: ACGTACGA
The “PBM E-score” value of the first is lower: 0.293 for the first, 0.431 for the second.

First: GCGTACGA
Second: CCCTACGG
The “PBM E-score” value of the first is higher: 0.448 for the first, -0.0948 for the second.

Compared with CCGTACGC, ACGTACGC is lower in “PBM E-score” value: 0.308 for the first, 0.254 for the second.

Going from CCGTACGA to TAAAGCCA, the “PBM E-score” value falls from 0.443 to 0.0825.

Going from ATGCGACG to AAGAATCT, the “PBM E-score” value falls from 0.306 to -0.148.

First: CCTTGCAA
Second: AGTGCGAT
The “PBM E-score” value of the first is lower: -0.115 for the first, 0.0239 for the second.

Compared with GATAGAAA, AGACCCTG is lower in “PBM E-score” value: 0.0471 for the first, -0.259 for the second.

First: TCTCCTAA
Second: TCGCACGA
The “PBM E-score” value of the first is lower: -0.00947 for the first, 0.0732 for the second.

Compared with TCCTACGA, TCGTACGA is higher in “PBM E-score” value: 0.256 for the first, 0.471 for the second.

Going from CCTCGATA to CAACGCTG, the “PBM E-score” value falls from -0.0083 to -0.0985.

Going from ACCTCGTA to CCCTCGTC, the “PBM E-score” value falls from 0.462 to 0.122.

Compared with GCCTCGAA, ACCTCGTC is higher in “PBM E-score” value: 0.00343 for the first, 0.0626 for the second.

First: GCCTCGGA
Second: CCCTCGTA
The “PBM E-score” value of the first is lower: 0.135 for the first, 0.465 for the second.

Compared with ACCTCGTG, GCCTCGTA is higher in “PBM E-score” value: 0.2 for the first, 0.473 for the second.

First: CCCTCGGA
Second: TCCACTCA
The “PBM E-score” value of the first is higher: 0.195 for the first, -0.17 for the second.

First: CTAAGAGA
Second: ACAGAGCG
The “PBM E-score” value of the first is higher: -0.0721 for the first, -0.0821 for the second.

First: TAGGCAAA
Second: AACAGTTA
The “PBM E-score” value of the first is higher: -0.108 for the first, -0.135 for the second.

First: CTATCGAA
Second: CTATCGTA
The “PBM E-score” value of the first is lower: -0.056 for the first, 0.43 for the second.

First: GTATCGTA
Second: CTATCGTC
The “PBM E-score” value of the first is higher: 0.423 for the first, -0.0375 for the second.

First: ATATCGTA
Second: ATATCGTC
The “PBM E-score” value of the first is higher: 0.427 for the first, 0.0922 for the second.

Going from GTATCGAA to GTATCGGA, the “PBM E-score” value rises from 0.142 to 0.229.

Compared with ATATCGTG, CCTAGCGA is lower in “PBM E-score” value: 0.0382 for the first, -0.299 for the second.

First: CCCCTCTC
Second: ACCGGCCC
The “PBM E-score” value of the first is lower: -0.185 for the first, 0.0253 for the second.

Compared with ATCTGTAA, ATGTAAAC is higher in “PBM E-score” value: -0.0759 for the first, 0.27 for the second.

Compared with AGTGAGAC, GCCTGCCA is lower in “PBM E-score” value: -0.0557 for the first, -0.317 for the second.

Going from CAATAGAA to CCGAACCG, the “PBM E-score” value rises from -0.241 to 0.0623.

Compared with GCGAACCA, ACGAACCC is higher in “PBM E-score” value: 0.164 for the first, 0.301 for the second.

Compared with ACGAACCG, CCGAACCA is lower in “PBM E-score” value: 0.378 for the first, -0.127 for the second.

Compared with ACGAACCA, TCAGCCAA is lower in “PBM E-score” value: 0.376 for the first, -0.177 for the second.

First: CGTGCGAA
Second: ATTTTGCA
The “PBM E-score” value of the first is higher: 0.214 for the first, -0.0911 for the second.

Compared with CTTTACGA, ATTTACGC is lower in “PBM E-score” value: 0.471 for the first, 0.154 for the second.

Going from GTTTACAA to ATTTACGG, the “PBM E-score” value rises from 0.164 to 0.297.

First: CATTACGA
Second: ATTTACGA
The “PBM E-score” value of the first is lower: 0.316 for the first, 0.45 for the second.

First: CTTTACGC
Second: GTTTACTA
The “PBM E-score” value of the first is higher: 0.332 for the first, 0.224 for the second.

Going from GTTTACGA to GAGGGGGA, the “PBM E-score” value falls from 0.471 to -0.0209.

Compared with GTCGAGTA, ATTGTATC is lower in “PBM E-score” value: 0.0357 for the first, -0.2 for the second.

Going from GAGGGAAC to AATAAGTA, the “PBM E-score” value rises from -0.0277 to 0.0339.

First: CTGTTGGC
Second: CTGCGACC
The “PBM E-score” value of the first is lower: -0.209 for the first, -0.164 for the second.

Going from ATCACAGA to CTCCTATA, the “PBM E-score” value rises from -0.155 to -0.0688.

Compared with CGCTATTC, CACAAACG is higher in “PBM E-score” value: 0.102 for the first, 0.387 for the second.

First: CCCAAGCG
Second: ACCAAACC
The “PBM E-score” value of the first is higher: -0.031 for the first, -0.0475 for the second.

First: CACAAACA
Second: CGCAAGCG
The “PBM E-score” value of the first is lower: -0.0461 for the first, 0.115 for the second.

Compared with CCCAAACG, AACAAACG is lower in “PBM E-score” value: 0.431 for the first, 0.353 for the second.

Going from ACCAAACG to CCAAAACG, the “PBM E-score” value falls from 0.4 to 0.114.

Compared with CGCAAACA, ACCAAACA is higher in “PBM E-score” value: 0.0866 for the first, 0.208 for the second.

Going from CGCAAACG to AGGCCAAG, the “PBM E-score” value falls from 0.412 to -0.17.

First: GAGCAGCA
Second: AGTTCGAA
The “PBM E-score” value of the first is lower: -0.098 for the first, 0.0491 for the second.

Going from AACACAGA to CCCTTCGG, the “PBM E-score” value falls from -0.00201 to -0.0969.

Compared with ATCGCAAG, AGGACTTG is lower in “PBM E-score” value: -0.255 for the first, -0.287 for the second.

Compared with CCTACGCA, CACGACAC is higher in “PBM E-score” value: -0.196 for the first, 0.114 for the second.

Compared with AACGACAT, AACGACAG is lower in “PBM E-score” value: 0.432 for the first, 0.419 for the second.

Going from AACGACAA to AACGACAC, the “PBM E-score” value rises from 0.402 to 0.428.

Compared with ATCGACAG, CACGACAG is higher in “PBM E-score” value: -0.0101 for the first, 0.0499 for the second.

Going from GACGACAA to CACGACAA, the “PBM E-score” value falls from 0.0707 to 0.0377.

First: ACCGACAT
Second: AGCGACAT
The “PBM E-score” value of the first is higher: 0.199 for the first, 0.177 for the second.

First: GACGACAC
Second: GACCAAGC
The “PBM E-score” value of the first is higher: -0.079 for the first, -0.234 for the second.

First: CCATGGAC
Second: AGGACAGA
The “PBM E-score” value of the first is higher: -0.201 for the first, -0.347 for the second.

Going from ATGTGAAC to GAATTAGC, the “PBM E-score” value falls from 0.00151 to -0.0225.

First: CTTACAGC
Second: TCCGGGAA
The “PBM E-score” value of the first is higher: -0.0579 for the first, -0.0708 for the second.

Going from GGAAGAAA to GGATCGCC, the “PBM E-score” value rises from -0.136 to -0.0204.

Going from TACGACAA to TTCGACAA, the “PBM E-score” value falls from 0.46 to 0.0423.

Compared with TGCGACAA, ACTCTATA is lower in “PBM E-score” value: 0.141 for the first, 0.0319 for the second.

First: GGACCTTA
Second: ATCGTTAA
The “PBM E-score” value of the first is lower: 0.00047 for the first, 0.435 for the second.

Going from CTCGTTAA to CTCGTTAC, the “PBM E-score” value falls from 0.466 to 0.36.

Going from GGCGTTAA to ATCGTTAC, the “PBM E-score” value rises from 0.161 to 0.264.

Compared with CACGTTAA, GACGTTAA is higher in “PBM E-score” value: 0.131 for the first, 0.154 for the second.

Compared with ATCGTTAG, GTCGTTAA is higher in “PBM E-score” value: 0.239 for the first, 0.465 for the second.

Compared with AGCAGCAC, GTGCTCGA is higher in “PBM E-score” value: -0.113 for the first, 0.0349 for the second.

Going from ATGAGTGG to CAATCTTA, the “PBM E-score” value rises from -0.126 to 0.065.

Compared with ATATAGCA, CTATAGCA is lower in “PBM E-score” value: -0.0248 for the first, -0.0859 for the second.

Going from GTATAGCA to CAGATCAC, the “PBM E-score” value falls from 0.377 to -0.266.

Going from AGTCTTTC to GCCAATAC, the “PBM E-score” value rises from -0.0324 to 0.0787.

Going from ACATTCGG to ACATTCGT, the “PBM E-score” value rises from 0.0333 to 0.375.

First: ACATTCGA
Second: AACATCCA
The “PBM E-score” value of the first is higher: 0.0307 for the first, -0.0529 for the second.

Compared with ATGTCCTA, AGATCTCG is higher in “PBM E-score” value: 0.0227 for the first, 0.235 for the second.

Compared with AATCGTAT, GATCGTAA is lower in “PBM E-score” value: 0.44 for the first, 0.396 for the second.

First: CATCGTCA
Second: CATCGTAA
The “PBM E-score” value of the first is lower: -0.163 for the first, 0.389 for the second.

Compared with CATCGTCC, CATCGTAG is higher in “PBM E-score” value: -0.0591 for the first, 0.295 for the second.

First: GATCGTTA
Second: AATCGTCT
The “PBM E-score” value of the first is higher: 0.291 for the first, 0.0582 for the second.

First: AATCGTAG
Second: AATCGTAA
The “PBM E-score” value of the first is lower: 0.241 for the first, 0.368 for the second.

Going from CATCGTGA to CATCGTAC, the “PBM E-score” value rises from 0.0225 to 0.454.
